{"source": "the supplement of paper PMC7669877", "note": "± gives the uncertainty stated by the source."}
{"system": "Candidatus Liberibacter solanacearum in potato hairy roots", "test": "relative CLso titer (% of untreated control); higher = less inhibition of bacterial titer", "details": "10 µM; 72 h", "method": "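Primary screen of ~220 Spectrum collection (MicroSource) compounds at 10 µM (0.1% DMSO) on Candidatus Liberibacter solanacearum-infected potato hairy roots in multi-well plates (Gamborg B-5 medium, vacuum infiltrated, 21 °C, dark, 72 h). CLso titer was measured by qPCR of 16S rDNA normalised to potato RPL2 (2^-ddCq), pairwise-standardised against untreated controls, averaged over two biological replicates and expressed as % of untreated.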", "units": {"relative CLso titer": "%"}}
{"compound": "NC(=O)CN1CCCC1=O", "relative CLso titer": "123 ± 35"}
{"compound": "CCCCCCCCCCCCCCCC[n+]1ccccc1", "relative CLso titer": "136 ± 72"}
{"compound": "CC(=O)O[C@H]1C[C@H](O[C@H]2[C@@H](O)C[C@H](O[C@H]3[C@@H](O)C[C@H](O[C@H]4CC[C@@]5(C)[C@H](CC[C@@H]6[C@@H]5C[C@@H](O)[C@]5(C)[C@@H](C7=CC(=O)OC7)CC[C@]65O)C4)O[C@@H]3C)O[C@@H]2C)O[C@H](C)[C@H]1O[C@@H]1O[C@H](CO)[C@@H](O)[C@H](O)[C@H]1O", "relative CLso titer": "118 ± 37"}
{"compound": "C[N+]12CCC(CC1)C(OC(=O)C(O)(c1ccccc1)c1ccccc1)C2", "note": "(stereo not given)", "relative CLso titer": "57.1 ± 5"}
{"compound": "C[C@@H]1C[C@@H]([C@H](O)CC2CC(=O)NC(=O)C2)C(=O)[C@@H](C)C1", "relative CLso titer": "214 ± 43"}
{"compound": "Cc1cccc(C)c1NC1=NCCCS1", "relative CLso titer": "91.4 ± 17"}
{"compound": "O=c1[nH]c2ccccc2n1CCCN1CCC(n2c(=O)[nH]c3cc(Cl)ccc32)CC1", "relative CLso titer": "126 ± 28"}
{"compound": "CNC(C)[C@H](O)c1ccccc1", "note": "(stereo not given in full)", "relative CLso titer": "160 ± 24"}
{"compound": "[O-][n+]1ccccc1[S-].[O-][n+]1ccccc1[S-].[Zn+2]", "relative CLso titer": "64.7 ± 4.9"}
{"compound": "O=C1CCO1", "relative CLso titer": "103 ± 58"}
{"compound": "COc1ccc2c(c1)[C@]13CCCC[C@@H]1[C@H](C2)N(C)CC3", "relative CLso titer": "539 ± 330"}
{"compound": "CO[C@]12C[C@@H](COC(=O)c3cncc(Br)c3)CN(C)[C@@H]1Cc1cn(C)c3cccc2c13", "relative CLso titer": "135 ± 20"}
{"compound": "CCCC(C)(COC(N)=O)COC(=O)NC(C)C", "note": "(stereo not given)", "relative CLso titer": "92.4 ± 17"}
{"compound": "CC(C)C[C@H]1C(=O)N2CCC[C@H]2[C@]2(O)O[C@](NC(=O)[C@@H]3C=C4c5cccc6[nH]c(Br)c(c56)C[C@H]4N(C)C3)(C(C)C)C(=O)N12", "relative CLso titer": "76.9 ± 25"}
{"compound": "O=C(O)CCCc1ccc(N(CCCl)CCCl)cc1", "relative CLso titer": "111 ± 11"}
{"compound": "C[C@@H]1O[C@@H](O[C@H]2C[C@@H](O)[C@]3(CO)[C@H]4[C@H](O)C[C@]5(C)[C@@H](C6=CC(=O)OC6)CC[C@]5(O)[C@@H]4CC[C@]3(O)C2)[C@H](O)[C@H](O)[C@H]1O", "relative CLso titer": "85.6 ± 47"}
{"compound": "Cc1ccc(O)cc1.Cc1cccc(O)c1.Cc1ccccc1O", "relative CLso titer": "70.4 ± 30"}
{"compound": "Cc1cc(O)ccc1Cl", "relative CLso titer": "45.9 ± 1.8"}
{"compound": "CN[C@@H](C)[C@@H](O)c1ccccc1", "relative CLso titer": "98.4 ± 3.8"}
{"compound": "O=C(O)CCCO", "relative CLso titer": "127 ± 31"}
{"compound": "C[C@]12CC[C@H]3[C@@H](CCC4=CC(=O)CC[C@@]43C)[C@@H]1CC[C@@H]2O", "relative CLso titer": "119 ± 11"}
{"compound": "O=P1(N(CCCl)CCCl)NCCCO1", "note": "(stereo not given)", "relative CLso titer": "39.8 ± 6.9"}
{"compound": "CN1C[C@H](C(=O)N[C@]2(C)O[C@@]3(O)[C@@H]4CCCN4C(=O)[C@H](Cc4ccccc4)N3C2=O)C[C@@H]2c3cccc4[nH]cc(c34)C[C@H]21", "relative CLso titer": "107 ± 46"}
{"compound": "Fc1ccc(Oc2ccnc3cc(Cl)cc(Cl)c23)cc1", "relative CLso titer": "85.4 ± 20"}
{"compound": "COc1cc2c(c(OC)c1OC)-c1ccc(OC)c(=O)cc1[C@@H](NC(C)=O)CC2", "relative CLso titer": "47.6 ± 2.7"}
{"compound": "c1ccc2c(c1)sc1ccccc12", "relative CLso titer": "193 ± 4.5"}
{"compound": "CC[C@H]1CN2CCc3cc(OC)c(OC)cc3[C@@H]2C[C@@H]1C[C@H]1NCCc2cc(OC)c(OC)cc21", "relative CLso titer": "117 ± 28"}
{"compound": "CCC(=O)O[C@H]1CC[C@H]2[C@@H]3CCC4=CC(=O)CC[C@]4(C)[C@H]3CC[C@]12C", "relative CLso titer": "83.1 ± 2.9"}
{"compound": "O=c1[nH]c2ccccc2n1C1CCN(CCCC(c2ccc(F)cc2)c2ccc(F)cc2)CC1", "relative CLso titer": "135 ± 2"}
{"compound": "N.N.[Cl][Pt][Cl]", "relative CLso titer": "76.7 ± 6.9"}
